Bioassay records (PubChem)
IMPase Li inh = cell-permeable IMPase inhibitors with lithium potentiation. CHO-M1 cells, IP1 TR-FRET (IP-One), carbachol + lithium. Potency, µM (highest dose often 59.4 µM), usual class: inhibitors. 0.35% of 210,000 active. AID 1457;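 note: IP1 builds up when IMPase is blocked and the TR-FRET signal falls; nearly all actives have a fitted effect of over 50% in size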
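CHO cells stably expressing M1 receptor (2000/well, cultured 16–30 h) treated 30 min at 37C with compound plus low lithium. Cytosolic IP1 by TR-FRET (665/620 ratio and 620 channel) after 10 min lysis; AC50 by Hill fit.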
IMPase cell inh = membrane-permeable compound that blocks inositol monophosphatase; P97697; CHO-M1 cells, IP1 accumulation, HTRF TR-FRET ratio; inhibition (IP1 accumulation), % at 46.1 µM; 120,000 tested, under 10 active; active = well fitted curve in the direction sought with a large enough effect in the signal ratio, not every such curve was filed as active; inconclusive = small, poorly fitted or top-dose-only effect, or a change in a side signal; inactive = no such curve, though single readings can be large or run the other way; the % refers to the signal ratio;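 note: cells stimulated with carbachol in lithium chloride buffer; higher means more IMPase inhibition seen as more IP1 and lower FRET ratio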
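CHO-M1 cells (CHO stably expressing M1 receptor), compound up to 46 uM final, stimulated with carbachol (50 uM as added) in buffer with 50mM LiCl, pH 7.4, 30 min at 37C. Cytosolic IP1 read by TR-FRET; AC50 from Hill fits.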
HPGD block = blocks human HPGD enzyme activity; purified HPGD, NADH fluorescence kinetic, PGE2 substrate; Potency, µM, usual class: inhibitors; 4.3% of 150,000 active; active = well fitted inhibition curve with a large enough effect, not every such curve was filed as active; inconclusive = small, poorly fitted or top-dose-only effect, or another doubt; inactive = no such curve, though single readings can be large or run the other way
Target sequence (P15428 whole entry, looked up): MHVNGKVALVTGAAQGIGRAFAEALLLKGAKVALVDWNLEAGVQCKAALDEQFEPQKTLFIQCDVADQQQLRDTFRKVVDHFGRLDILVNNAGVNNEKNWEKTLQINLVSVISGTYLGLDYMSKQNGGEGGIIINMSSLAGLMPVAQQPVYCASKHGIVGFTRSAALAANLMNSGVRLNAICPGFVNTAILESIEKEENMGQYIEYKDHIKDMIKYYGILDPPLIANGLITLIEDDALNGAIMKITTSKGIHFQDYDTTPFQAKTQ
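20 nM HPGD preincubated 15 min at room temperature with compound in 50 mM Tris-HCl pH 8, 0.01% Tween 20. Started with 1 mM NAD+ and 30 uM prostaglandin E2; NADH fluorescence (360/450 nm) read 5 times over 30-s intervals, last minus first.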
ALDH1A1 block = ALDH1A1 (human) enzyme inhibition; 7.3% of 220,000 active; Purified ALDH1A1, NADH fluorescence, propionaldehyde substrate; P00352; Potency, µM (series often up to 75.3 µM), hits mostly inhibitors; active = well fitted inhibition curve with a large enough effect, not every such curve was filed as active; inconclusive = small, poorly fitted or top-dose-only effect, or another doubt; inactive = no such curve, though single readings can be large or run the other way
Target sequence (P00352 whole entry, looked up): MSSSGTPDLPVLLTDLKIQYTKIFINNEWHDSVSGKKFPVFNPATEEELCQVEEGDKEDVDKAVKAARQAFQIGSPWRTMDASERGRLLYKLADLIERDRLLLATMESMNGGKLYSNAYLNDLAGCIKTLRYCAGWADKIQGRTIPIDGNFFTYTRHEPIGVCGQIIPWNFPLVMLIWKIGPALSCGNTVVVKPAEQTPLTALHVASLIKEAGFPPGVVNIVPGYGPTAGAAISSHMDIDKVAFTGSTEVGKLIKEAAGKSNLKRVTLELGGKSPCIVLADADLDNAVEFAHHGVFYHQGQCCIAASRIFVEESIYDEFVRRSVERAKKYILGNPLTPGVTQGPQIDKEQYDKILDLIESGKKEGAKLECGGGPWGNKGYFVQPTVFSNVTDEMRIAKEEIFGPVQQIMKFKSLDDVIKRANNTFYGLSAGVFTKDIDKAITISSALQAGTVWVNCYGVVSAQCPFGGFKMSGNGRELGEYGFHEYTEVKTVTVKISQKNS
HTT ATP protect = Huntington cell model cytoprotection by ATP luminescence; 0.14% of 230,000 active; PC12 HTT-Q103 induced, cytoprotection, ATP luminescence, 40 h; Potency, µM (highest dose often 56.4 µM), hits mostly activators; note: nearly all actives have a fitted effect of over 45% in size
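Readout: ATPlite luminescence (ATP level). Model: stable PC12, inducible Htt exon1 Q103-GFP. Inducer: tebufenozide, 100 nM final. Compounds: dose series. No G418 in medium.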
HttQ103 aggreg = reduces HttQ103-GFP aggregates in PC12 cells. PC12 HttQ103-GFP aggregates, Acumen cytometry, 40 h. Potency, µM (top dose mostly 46.1 µM), most hits filed as inhibitors. 1.1% of 220,000 active. AID 1688; note: nearly all actives have a fitted effect of over 60% in size
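Read-out: GFP aggregate count by laser scanning cytometer (488 nm excitation, 500-530 nm emission, 1–25 µm objects >6 SD above background). Cells: PC12, inducible HTTex1-Q103-GFP, 100 nM tebufenozide; compounds titrated.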
Hits are given with their value; n = inactive; u = inconclusive; x = no result given; ! = not active in a repeat; [ ] = another dose, or the depositor's remark. In the library only some 9.4% were active in any assay of this set; here they are far more common. Unless noted, calls come from the whole dose curve; as a rule, active = well fitted curve in the direction sought with a large enough effect; inconclusive = small, poorly fitted or top-dose-only effect, or another doubt; inactive = no such curve, though single readings can be large; an effect the other way counts as inactive or inconclusive.

SMILES | IMPase Li inh | IMPase cell inh | HPGD block | ALDH1A1 block | HTT ATP protect | HttQ103 aggreg
O=C(c1cccc(S(=O)(=O)N2CCCC2)c1)c1cccc(S(=O)(=O)N2CCCC2)c1 | n | n | n | n | n[10 µM] | 11µM
CCN1CCN(c2c(C(=O)c3ccc(OC)cc3)cnc3ccccc23)CC1 | n | x | x | 2.82µM | n | n
COc1ccccc1NS(=O)(=O)c1ccc(O)c(C(=O)OCC(=O)N2c3ccccc3CC2C)c1 (stereo not drawn) | n | x | x | 7.94µM | n | n
O=[N+]([O-])c1ccc(/C([O-])=C(/C(=S)NCc2ccco2)[n+]2ccccc2)cc1 | n | x | x | 7.9µM | n[10 µM] | n
O=C(NCc1ccccc1)c1ccc(Oc2ccc(C(=O)NCc3ccccc3)cc2)cc1 | n | n | 13µM | n | u | n
O=C(NC(=S)Nc1ccc(N2CCOCC2)cc1)c1cccc([N+](=O)[O-])c1 | n | x | n | n | n[0.074 µM] | n
O=C(CCSCc1ccc(Cl)cc1)NCCC1=CCCCC1 | n | n | n | n | n[10 µM] | n
Cc1cccc[n+]1C1C(c2ccccc2)C(C#N)=C(C(=C=[N-])C#N)NC1(O)C1CC1 (stereo not drawn) | u | u | n | u | n | n
CC1=C(C(=O)Nc2ccc(C)cc2)C(c2ccccc2Cl)n2nnnc2N1 (stereo not drawn) | x | n | x | x | x | x
Cc1ccc(OC(=O)c2sc(Cl)nc2C)cc1C | n | x | n | 20µM | n[10 µM] | n
CC1(C)CC(=O)C2=C(C1)N(N1CCOCC1)C(N)=C(C#N)C2c1cccs1 (stereo not drawn) | n | x | n | n | n[10 µM] | n
Cn1nc(C(=O)Nc2ccc(S(=O)(=O)NCc3ccco3)cc2)c2ccccc2c1=O | x | x | x | x | n[10 µM] | n[9.22 µM]
O=[N+]([O-])c1cc(Cl)c2cccnc2c1O | n | x | x | n | n | u
O=C(Nc1cccnc1)c1ccccc1-c1nc(-c2ccccc2F)no1 | n | n | n | 11µM | n | n[9.22 µM]
C=CCOC(=O)C1=C(C)OC(N)=C(C#N)C1c1ccc2c(c1)OCO2 (stereo not drawn) | n | n | u | u | n[10 µM] | n
COC(=O)c1ccc(C=O)cc1 | n | x | n | 8.9µM | n | x
O=C1S/C(=C\c2ccccn2)C(=O)N1Cc1ccccc1F | n | x | n | u | x | n
Cc1cc(Br)ccc1OCC(=O)NNC(=O)C(=O)Nc1ccccc1 | n | x | x | n | n[10 µM] | n[9.22 µM]
O=C1CCC=C1C(O)c1ccccc1 (stereo not drawn) | n | x | n | n | n | x
NCC(O)COc1cccc2ccccc12 (stereo not drawn) | n | x | x | n | n | x
O=C(c1ccc(N2CCCC2=O)cc1)N1CCN(c2ccccc2)CC1 | n | n | n | n | n | n
CCOC(=O)c1sc2nc(Cc3ccc(Cl)cc3)[nH]c(=S)c2c1C | 7.9µM | x | x | n | n | n
CCN(CC)CC(=O)NC12CC3CC(CC(C3)C1)C2 | n | n | n | n | n | n
CC1(C)O[C@@H]2C[C@H]3[C@@H]4CCC5=CC(=O)C=C[C@]5(C)[C@H]4C(O)C[C@]3(C)[C@]2(C(=O)CO)O1 (stereo partly drawn) | x | x | x | x | n | n
O=C(CSc1nnnn1-c1ccc(F)cc1)c1ccc(O)c(O)c1 | n | x | x | 22µM | n | n
SMILES | IMPase Li inh | IMPase cell inh | HPGD block | ALDH1A1 block | HTT ATP protect | HttQ103 aggreg
CCOc1cccc(/C=N/NC(=O)CC2C(=O)NN=C2C)c1O (stereo not drawn) | n | x | x | n | n | n
COc1ccc(C2=C(N3CCN(c4cccc(C)c4)C(C)C3)c3ccccc3C2=O)cc1 (stereo not drawn) | x | n | x | x | x | x
O=C(Oc1ccc(N(Cc2cccs2)C2=NS(=O)(=O)c3ccccc32)cc1)c1ccc(Cl)cc1 | n | n | n | 22µM | n[10 µM] | u
COc1ccccc1-n1c(N)c(C(N)=O)sc1=S | n | n | 28µM | 28µM | n | n
O=P(O)(O)O[C@@H]1[C@H](O)[C@H](O)[C@@H](OP(=O)(O)O)[C@H](OP(=O)(O)O)[C@H]1O | n | x | n | n | n | x
Cc1ccc(C(=O)/C=C/c2c[nH]c3ccccc23)cc1 | n | n | u | 25µM | n | n
O=S(=O)(c1ccccc1)N1CCC2(CCCN(c3ncccn3)C2)CC1 | n | x | n | n | n | x
Cc1ccc(NC(=O)CN2C(=O)S/C(=C\c3ccc(-c4cccc(C(=O)O)c4C)o3)C2=O)cc1C | n | x | x | n | x | n
CCN(CC)S(=O)(=O)c1ccc(S(=O)(=O)N(CC(=O)Nc2ccccc2)Cc2ccco2)cc1 | n | n | n | 8.9µM | n[1.9 µM] | n
Cc1nn(Cc2cccc(C(=O)N3CCCC(C)C3)c2)c(C)c1[N+](=O)[O-] (stereo not drawn) | n | x | 14µM | u | n[10 µM] | n
Cc1noc(C)c1-c1nccc(N(C)Cc2ccco2)n1 | n | x | x | 14µM | n | x
CS(=O)(=O)Nc1cccc(-c2cc(Nc3ccccc3)ncn2)c1 | n | x | x | n | n | x
CN(C)c1ccc(NC(N)=S)cc1 | n | x | n | 12µM | n[10 µM] | n
Nc1nc(SCC(=O)c2cc3ccccc3o2)n[nH]1 | n | x | x | n | u | n[9.22 µM]
CCOC(=O)c1cnc2ccccc2c1Nc1cccc(C(=O)O)c1 | 7.9µM | x | x | u | n | n
C/C(=N\Nc1ccc(F)cc1)c1ccncc1 | n | x | n | 20µM | n[10 µM] | n
Cc1cccc(-n2c(C)cc(/C=N/n3cnnc3)c2C)c1 | n | n | n | u | n | n
CN(c1ccccc1)P(=O)(N(C)c1ccccc1)N(C)c1ccccc1 | n | x | x | n | n | u
CC(C)c1ccc(/C=C/C(=O)NCCC2=CCCCC2)cc1 | n | n | n | 4.5µM | n[10 µM] | n
COC(=O)c1ccccc1NC(=O)C(=O)NCc1ccncc1 | n | x | x | n | n | n
O=C(CN1C(=O)S/C(=C\C=C\c2ccccc2)C1=O)Nc1ccc(C(=O)O)cc1 | x | x | x | 12.6µM | n[10 µM] | n[9.22 µM]
S=c1[nH]nc(-c2ccccc2)n1/N=C/c1cccs1 | n | n | 17.8µM | 25.1µM | n[10 µM] | n
Cc1ccccc1Nc1oc(-c2ccccc2)nc1CCc1ccccc1 | n | x | n | u | n | x
CCCN=Cc1sc2ccc(OCC)cc2c1O | n | n | u | u | n | n
CN(C)c1ccc(C(=O)NCC2CCCO2)cc1 (stereo not drawn) | n | n[0.369 µM] | 14.1µM | n | n[10 µM] | n
SMILES | IMPase Li inh | IMPase cell inh | HPGD block | ALDH1A1 block | HTT ATP protect | HttQ103 aggreg
c1ccc(N2CCN(c3ncnc4sc5c(c34)CCC5)CC2)cc1 | n | n | n | u | n | 11.2µM
Cc1ccc(C)c(N(C)C(=O)CCNC(=O)Cn2cnc3ccccc3c2=O)c1 | x | n | x | x | x | x
O=C(O)[C@H]1C[C@H](C(=O)O)N1 | x | n | x | x | n[1.9 µM] | x
Cc1ccc(S(=O)(=O)Oc2ccccc2/C=N/N=C(N)N)cc1 | n | x | x | n | n | n[9.22 µM]
CCOC(=O)c1c(CC(C)C)csc1/N=C/C1C(=O)CCCC1=O | n | x | x | 11.2µM | n | n
O=[N+]([O-])c1cc(Cl)c(O)c2ncccc12 | n | x | x | u | n | 7.9µM
c1ccc(CNc2ncnc3ccccc23)cc1 | n | n | n | n | n[10 µM] | 4.47µM
Cn1cccc1C(=O)N1CCC2(CCCN(c3ccc(-c4ccccc4)cc3)C2)CC1 | n | x | n | u | n | x
